Compounds without any hit were thinned out: in the full panel of roughly 79,000, 15% have a hit. Values without a mark were called inactive. The source made the active and inactive calls. No stated cut-off is given here; in the data, active means growth inhibition above about 70%; inactive means the rest.
Assays:
[1] = NCI Yeast Anticancer Drug Screen. Data for the rad50 strain (AID 155);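 further: 0% = growth of vehicle-only cultures of the same strain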; details: S. cerevisiae rad50 strain growth inhibition, hits give high values
Outline: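 A DNA repair-deficient yeast mutant serves as the test organism; compound-induced growth inhibition is calculated against vehicle-treated cells.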

[2] = NCI Yeast Anticancer Drug Screen. Data for the mec2-1 strain (AID 157); details: S. cerevisiae mec2-1 strain, hits give high values
Outline: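 Mutant yeast (mec2-1) grown with compound; growth inhibition relative to vehicle control reported.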

[3] = NCI Yeast Anticancer Drug Screen. Data for the sgs1 mgt1 strain (AID 161);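 further: 0% = growth of cultures given vehicle only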; details: S. cerevisiae sgs1 mgt1 strain, hits give high values
Outline: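 Growth of a repair-deficient yeast mutant was monitored after compound treatment and expressed as inhibition relative to vehicle-treated cultures.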

[4] = NCI Yeast Anticancer Drug Screen. Data for the cln2 rad14 strain (AID 165);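 further: 0% = growth equal to vehicle treated cultures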; details: S. cerevisiae cln2 rad14 strain, hits give high values
Outline: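 Readout is yeast growth inhibition versus vehicle-treated controls, using a strain with cln2 and rad14 alterations exposed to compound.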

[5] = NCI Yeast Anticancer Drug Screen. Data for the bub3 strain (AID 167); details: S. cerevisiae bub3 mutant strain, hits give high values
Outline: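 Inhibition values come from growth of compound-treated mutant yeast normalised to vehicle-treated controls.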

[6] = NCI Yeast Anticancer Drug Screen. Data for the mlh1 rad18 strain (AID 175); details: S. cerevisiae mlh1 rad18 strain growth inhibition, hits give high values
Outline: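 Genetically defined yeast (DNA repair-deficient) exposed to compounds; growth inhibition determined relative to vehicle.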

[7] = at 5.0 µM (retest, dose inferred, filed as 0.5)
[8] = at 50.0 µM (retest, dose inferred, filed as 5.0)

Row | SMILES | growth inhibition [1, 7] | growth inhibition [1, 8] | growth inhibition ([1]; at 50.0 µM) | growth inhibition [2, 7] | growth inhibition [2, 8] | growth inhibition ([2]; at 50.0 µM) | growth inhibition [3, 7] | growth inhibition [3, 8] | growth inhibition ([3]; at 50.0 µM) | growth inhibition [4, 7] | growth inhibition [4, 8] | growth inhibition ([4]; at 50.0 µM) | growth inhibition [5, 7] | growth inhibition [5, 8] | growth inhibition ([5]; at 50.0 µM) | growth inhibition [6, 7] | growth inhibition [6, 8] | growth inhibition ([6]; at 50.0 µM)
1 | C=C1C(=O)C23C(O)C1CC[C@H]2C12CCCC(C)(COC(C)=O)[C@H]1[C@H](O)[C@]3(O)OC2 (some centres undefined) | 28% | 94% (active) | 90.4% (active) | 26% | 97% (active) | 92.2% (active) | 83% (active) | 97% (active) | 92.2% (active) | 77% (active) | 96% (active) | 89.2% (active) | 22% | 96% (active) | 90% (active) | 43% | 95% (active) | 89.2% (active)
2 | Cn1c2nc(-[n+]3ccc4ccccc4c3)nc-2c([O-])n(C)c1=O | 34% | 95% (active) | -9.45% | 12% | 96% (active) | 3.55% | 15% | 96% (active) | -13.1% | 3% | 84% (active) | 49% | 8% | 97% (active) | 0.2% | 12% | 98% (active) | -3.35%
3 | CCC=Nc1c(O)cc(-c2ccccc2)n(C)c1=O | 36% | 71% (active) | 73.2% (active) | 35% | 75% (active) | 11.9% | 40% | 92% (active) | 70.8% (active) | 35% | 45% | 16.3% | 35% | 93% (active) | 70% (active) | 47% | 94% (active) | 60.5%
4 | COC(=O)C1=C(C)NC(c2ccc(OC)cc2OC)C(C(=O)OC)=C1C (centres undefined) | 4% | 21% | 68.7% | 3% | 11% | 25.6% | 1% | 14% | 76.8% (active) | -3% | 4% | 25.6% | 1% | 16% | 49.7% | -1% | 24% | 58%
5 | O=S(=O)(N/N=C/c1ccc(Cl)cc1Cl)c1ccccc1 | -20% | -11% | -19.3% | -4% | -11% | -10.3% | 10% | -14% | -12.4% | -16% | -15% | -26.9% | 17% | 22% | -16.6% | 8% | 4% | 14%
6 | OCC(O)C(O)C(/C=N/Nc1ccccc1)=N/Nc1ccccc1 (centres undefined) | 11% | 45% | 44% | 7% | 32% | 13.7% | 10% | 57% | 47.4% | 51% | 38% | 13.4% | 6% | -65% | -5.35% | 2% | 61% | 60.4%
7 | COC(=O)C(=O)/C=C(/O)c1ccc(OC)cc1 | -16% | -1% | -2.15% | -28% | -9% | -28.3% | -7% | 5% | 43% | -12% | 18% | 4.15% | -4% | 24% | 9.85% | -34% | 38% | -26.5%
8 | C[C@@]12C[C@@H](Br)[C@H](Br)C[C@]1(C)O2 | 0% | 16% | 94.5% (active) | -1% | 8% | 98.7% (active) | 0% | 15% | 98.1% (active) | -2% | 2% | 64.5% | -6% | 0% | 55% | -1% | 6% | 93.2% (active)

— PubChem BioAssay (NCI)
